# Measured values from paper PMC7862700, “An all-to-all approach to the identification of sequence-specific readers for epigenetic DNA modifications on cytosine”.
# Tests used:
# Experiment in all cases: DAPPL (digital affinity profiling via proximity ligation, sequencing); 10 mM Tris-HCl pH 7.5, 50 mM NaCl, 1 mM DTT, 4% glycerol, room temperature, 30 min; GST-TFs on glutathione beads, 16-mer random dsDNA library, 0.1% formaldehyde crosslink after washing; high values mean tight binding
# Conditions in all cases: protein: recombinant; tags: N-terminal GST; dsDNA, one strand shown
# FLI1 = molecular target: T1, FLI1 (Homo sapiens, UniProt Q01543 1-452)
# T1 sequence: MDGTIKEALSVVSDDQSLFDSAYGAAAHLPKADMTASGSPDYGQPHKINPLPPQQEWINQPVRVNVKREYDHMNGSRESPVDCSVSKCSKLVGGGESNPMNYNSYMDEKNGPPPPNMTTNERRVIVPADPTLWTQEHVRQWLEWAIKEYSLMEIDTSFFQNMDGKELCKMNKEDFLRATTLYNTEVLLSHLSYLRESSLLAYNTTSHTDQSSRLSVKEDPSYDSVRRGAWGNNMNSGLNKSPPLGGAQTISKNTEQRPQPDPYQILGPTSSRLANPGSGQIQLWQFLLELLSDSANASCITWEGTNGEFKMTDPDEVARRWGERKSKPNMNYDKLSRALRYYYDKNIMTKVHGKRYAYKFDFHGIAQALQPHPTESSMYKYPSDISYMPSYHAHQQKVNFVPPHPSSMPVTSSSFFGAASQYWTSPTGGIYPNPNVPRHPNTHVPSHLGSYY
# Summary of the method: (§1)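 Binding signal is defined as a hexamer's read frequency for one factor over its frequency for the tag-only sample. To obtain reads, GST-fused human transcription factors were expressed in yeast, captured on glutathione beads, barcoded with DNA and pooled with that sample. Pools met 200 nmole of a 16-mer random double-stranded DNA library in Tris/NaCl/DTT/glycerol buffer for 30 min at room temperature before washing, 0.1% formaldehyde crosslinking, proximity ligation (BsaI/T4 ligase, 1 h, 37 °C), PCR and Illumina NextSeq500 sequencing.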
# GABPA = molecular target: T2, GABPA (Homo sapiens, UniProt Q06546 1-454)
# T2 sequence: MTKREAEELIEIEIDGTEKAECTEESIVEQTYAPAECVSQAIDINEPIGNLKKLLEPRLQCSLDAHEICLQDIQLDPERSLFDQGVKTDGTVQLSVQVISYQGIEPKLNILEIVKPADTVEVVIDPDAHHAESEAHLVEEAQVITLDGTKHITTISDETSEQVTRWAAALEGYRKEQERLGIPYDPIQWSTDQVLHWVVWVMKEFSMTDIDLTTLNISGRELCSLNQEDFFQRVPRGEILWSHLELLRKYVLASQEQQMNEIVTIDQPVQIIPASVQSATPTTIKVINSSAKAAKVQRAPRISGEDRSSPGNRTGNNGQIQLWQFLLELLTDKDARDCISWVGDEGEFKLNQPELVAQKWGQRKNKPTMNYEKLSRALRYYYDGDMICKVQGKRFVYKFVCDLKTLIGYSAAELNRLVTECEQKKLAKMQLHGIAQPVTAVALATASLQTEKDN
# Summary of the method: as §1
# ERG = molecular target: T3, ERG (Homo sapiens, UniProt P11308 1-479)
# T3 sequence: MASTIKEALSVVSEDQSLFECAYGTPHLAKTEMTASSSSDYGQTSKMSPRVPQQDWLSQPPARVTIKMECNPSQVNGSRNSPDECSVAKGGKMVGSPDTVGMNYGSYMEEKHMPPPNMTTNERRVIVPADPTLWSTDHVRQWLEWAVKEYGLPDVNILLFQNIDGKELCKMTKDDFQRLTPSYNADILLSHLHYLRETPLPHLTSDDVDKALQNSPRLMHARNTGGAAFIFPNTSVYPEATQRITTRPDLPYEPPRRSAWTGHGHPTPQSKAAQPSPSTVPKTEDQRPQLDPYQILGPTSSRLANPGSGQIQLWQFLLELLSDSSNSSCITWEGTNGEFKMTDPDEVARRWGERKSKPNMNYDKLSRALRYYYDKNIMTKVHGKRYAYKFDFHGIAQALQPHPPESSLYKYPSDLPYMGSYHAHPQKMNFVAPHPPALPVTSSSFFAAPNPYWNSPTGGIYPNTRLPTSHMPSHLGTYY
# Summary of the method: as §1
# ELF1 = ELF1 (Homo sapiens, UniProt P32519 1-619)
# Summary of the method: as §1
# EHF = molecular target: T4, EHF (Homo sapiens, UniProt Q9NZC4 1-300)
# T4 sequence: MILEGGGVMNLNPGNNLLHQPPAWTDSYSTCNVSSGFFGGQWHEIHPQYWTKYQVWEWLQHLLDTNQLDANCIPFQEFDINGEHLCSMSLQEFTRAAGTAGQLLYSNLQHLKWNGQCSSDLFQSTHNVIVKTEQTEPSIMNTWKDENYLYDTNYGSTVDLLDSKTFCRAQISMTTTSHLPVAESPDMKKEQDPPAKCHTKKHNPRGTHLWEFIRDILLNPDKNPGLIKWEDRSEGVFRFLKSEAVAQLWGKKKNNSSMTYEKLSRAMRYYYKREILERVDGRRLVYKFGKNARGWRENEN
# Summary of the method: as §1
# SPI1 = SPI1 (Homo sapiens, UniProt P17947 1-270)
# Summary of the method: as §1
# SPIB = SPIB (Homo sapiens, UniProt Q01892 1-262)
# Summary of the method: as §1
# ELK3 = molecular target: T5, ELK3 (Homo sapiens, UniProt P41970 1-407)
# T5 sequence: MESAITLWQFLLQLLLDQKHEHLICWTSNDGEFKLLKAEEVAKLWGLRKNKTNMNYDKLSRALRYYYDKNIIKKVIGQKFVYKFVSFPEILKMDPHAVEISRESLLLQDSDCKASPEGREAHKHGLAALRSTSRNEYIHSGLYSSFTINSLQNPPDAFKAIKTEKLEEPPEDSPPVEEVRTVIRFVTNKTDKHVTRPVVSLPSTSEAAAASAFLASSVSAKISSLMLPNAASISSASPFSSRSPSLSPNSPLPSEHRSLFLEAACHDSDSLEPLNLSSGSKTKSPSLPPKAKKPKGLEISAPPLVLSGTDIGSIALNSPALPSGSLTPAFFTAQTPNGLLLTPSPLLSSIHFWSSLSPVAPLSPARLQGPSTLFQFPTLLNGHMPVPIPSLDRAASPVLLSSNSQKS
# Summary of the method: as §1
# FEV = molecular target: T6, FEV (Homo sapiens, UniProt Q99581 1-238)
# T6 sequence: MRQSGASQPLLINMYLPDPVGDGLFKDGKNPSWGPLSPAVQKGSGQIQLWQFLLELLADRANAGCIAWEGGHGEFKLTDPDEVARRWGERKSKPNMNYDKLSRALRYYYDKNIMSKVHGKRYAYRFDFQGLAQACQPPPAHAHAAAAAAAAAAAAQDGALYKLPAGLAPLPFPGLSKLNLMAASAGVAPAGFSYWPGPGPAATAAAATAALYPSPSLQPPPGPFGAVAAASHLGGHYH
# Summary of the method: as §1
# ETV5 = ETV5 (Homo sapiens, UniProt P41161 1-510)
# Summary of the method: as §1
# SPIC = molecular target: T7, SPIC (Homo sapiens, UniProt Q8N5J4 1-248)
# T7 sequence: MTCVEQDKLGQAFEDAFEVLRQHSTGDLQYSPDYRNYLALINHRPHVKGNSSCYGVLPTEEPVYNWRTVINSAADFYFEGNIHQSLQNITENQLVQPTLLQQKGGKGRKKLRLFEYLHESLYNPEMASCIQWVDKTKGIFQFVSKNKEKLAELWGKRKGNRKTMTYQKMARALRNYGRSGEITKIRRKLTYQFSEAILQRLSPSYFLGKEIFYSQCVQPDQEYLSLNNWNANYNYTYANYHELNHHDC
# Summary of the method: as §1
# ELF4 = ELF4 (Homo sapiens, UniProt Q99607 1-663)
# Summary of the method: as §1
# ETV1 = ETV1 (Homo sapiens, UniProt P50549 1-477)
# Summary of the method: as §1
# ERF = molecular target: T8, ERF (Homo sapiens, UniProt P50548 1-548)
# T8 sequence: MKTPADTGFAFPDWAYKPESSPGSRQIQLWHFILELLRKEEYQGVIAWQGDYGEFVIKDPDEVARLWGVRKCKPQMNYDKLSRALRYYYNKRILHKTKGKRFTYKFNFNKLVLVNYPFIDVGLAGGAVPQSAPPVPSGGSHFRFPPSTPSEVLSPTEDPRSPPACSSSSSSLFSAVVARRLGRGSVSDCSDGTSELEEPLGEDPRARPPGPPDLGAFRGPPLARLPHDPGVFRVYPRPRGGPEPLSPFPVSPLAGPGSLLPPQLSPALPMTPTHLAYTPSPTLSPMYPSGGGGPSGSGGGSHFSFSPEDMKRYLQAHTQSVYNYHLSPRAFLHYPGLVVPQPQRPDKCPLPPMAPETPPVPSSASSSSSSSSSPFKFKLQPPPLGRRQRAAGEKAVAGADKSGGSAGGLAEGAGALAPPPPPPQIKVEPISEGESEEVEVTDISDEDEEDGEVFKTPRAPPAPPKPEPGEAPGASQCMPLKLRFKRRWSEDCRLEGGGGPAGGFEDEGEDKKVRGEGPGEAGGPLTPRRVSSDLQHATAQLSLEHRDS
# Summary of the method: as §1
# ETV3L = molecular target: T9, ETV3L (Homo sapiens, UniProt Q6ZN32 1-361)
# T9 sequence: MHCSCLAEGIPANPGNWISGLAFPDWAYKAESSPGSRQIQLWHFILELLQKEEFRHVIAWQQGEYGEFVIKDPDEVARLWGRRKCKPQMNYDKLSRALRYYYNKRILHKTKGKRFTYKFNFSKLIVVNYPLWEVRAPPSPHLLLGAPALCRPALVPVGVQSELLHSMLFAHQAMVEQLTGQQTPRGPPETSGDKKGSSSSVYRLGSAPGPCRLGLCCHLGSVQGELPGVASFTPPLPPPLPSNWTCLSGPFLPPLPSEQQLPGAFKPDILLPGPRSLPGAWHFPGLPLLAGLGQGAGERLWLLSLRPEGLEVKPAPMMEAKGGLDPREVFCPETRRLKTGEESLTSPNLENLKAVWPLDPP
# Summary of the method: as §1
# ETS2 = molecular target: T10, ETS2 (Homo sapiens, UniProt P15036 1-469)
# T10 sequence: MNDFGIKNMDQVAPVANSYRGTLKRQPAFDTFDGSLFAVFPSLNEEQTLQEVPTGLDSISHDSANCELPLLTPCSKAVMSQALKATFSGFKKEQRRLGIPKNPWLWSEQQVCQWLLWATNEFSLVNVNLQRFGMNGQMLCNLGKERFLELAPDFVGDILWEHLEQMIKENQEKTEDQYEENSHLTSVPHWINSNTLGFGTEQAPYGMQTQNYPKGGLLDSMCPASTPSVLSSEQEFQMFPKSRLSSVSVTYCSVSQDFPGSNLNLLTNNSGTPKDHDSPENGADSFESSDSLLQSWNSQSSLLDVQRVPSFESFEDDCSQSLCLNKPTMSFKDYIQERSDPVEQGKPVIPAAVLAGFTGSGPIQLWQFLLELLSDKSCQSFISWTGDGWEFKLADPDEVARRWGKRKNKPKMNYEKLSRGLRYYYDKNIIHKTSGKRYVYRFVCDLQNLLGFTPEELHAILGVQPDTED
# Summary of the method: as §1
# SPDEF = molecular target: T11, SPDEF (Homo sapiens, UniProt O95238 1-335)
# T11 sequence: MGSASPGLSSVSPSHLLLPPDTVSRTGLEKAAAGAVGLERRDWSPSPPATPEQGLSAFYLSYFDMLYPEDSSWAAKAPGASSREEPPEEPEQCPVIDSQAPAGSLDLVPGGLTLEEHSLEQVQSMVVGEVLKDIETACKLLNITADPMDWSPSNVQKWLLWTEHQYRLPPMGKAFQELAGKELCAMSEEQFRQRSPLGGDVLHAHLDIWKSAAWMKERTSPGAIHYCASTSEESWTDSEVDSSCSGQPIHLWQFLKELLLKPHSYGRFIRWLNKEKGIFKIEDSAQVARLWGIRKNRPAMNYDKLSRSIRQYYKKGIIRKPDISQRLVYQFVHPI
# Summary of the method: as §1
# ETV3 = molecular target: T12, ETV3 (Homo sapiens, UniProt P41162-2 1-143)
# T12 sequence: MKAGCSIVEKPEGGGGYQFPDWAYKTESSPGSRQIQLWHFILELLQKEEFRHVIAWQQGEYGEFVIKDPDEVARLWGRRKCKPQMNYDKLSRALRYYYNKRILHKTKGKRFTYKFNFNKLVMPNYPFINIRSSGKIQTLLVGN
# Summary of the method: as §1
# ETV6 = ETV6 (Homo sapiens, UniProt P41212 1-452)
# Summary of the method: as §1
# Chain of ETV6 (P41212 whole entry): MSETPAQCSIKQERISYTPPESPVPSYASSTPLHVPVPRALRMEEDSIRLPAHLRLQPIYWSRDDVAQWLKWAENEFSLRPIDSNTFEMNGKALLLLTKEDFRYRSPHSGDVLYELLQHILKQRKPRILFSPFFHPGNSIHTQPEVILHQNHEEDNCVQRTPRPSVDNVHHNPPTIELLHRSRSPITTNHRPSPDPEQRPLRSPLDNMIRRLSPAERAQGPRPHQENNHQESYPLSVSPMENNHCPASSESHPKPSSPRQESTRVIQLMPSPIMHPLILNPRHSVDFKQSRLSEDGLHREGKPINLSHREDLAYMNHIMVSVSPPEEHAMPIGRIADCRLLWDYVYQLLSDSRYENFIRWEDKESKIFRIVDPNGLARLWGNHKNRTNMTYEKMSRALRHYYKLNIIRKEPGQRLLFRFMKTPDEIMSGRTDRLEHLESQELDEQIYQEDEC
# Chain of ETV1 (P50549 whole entry): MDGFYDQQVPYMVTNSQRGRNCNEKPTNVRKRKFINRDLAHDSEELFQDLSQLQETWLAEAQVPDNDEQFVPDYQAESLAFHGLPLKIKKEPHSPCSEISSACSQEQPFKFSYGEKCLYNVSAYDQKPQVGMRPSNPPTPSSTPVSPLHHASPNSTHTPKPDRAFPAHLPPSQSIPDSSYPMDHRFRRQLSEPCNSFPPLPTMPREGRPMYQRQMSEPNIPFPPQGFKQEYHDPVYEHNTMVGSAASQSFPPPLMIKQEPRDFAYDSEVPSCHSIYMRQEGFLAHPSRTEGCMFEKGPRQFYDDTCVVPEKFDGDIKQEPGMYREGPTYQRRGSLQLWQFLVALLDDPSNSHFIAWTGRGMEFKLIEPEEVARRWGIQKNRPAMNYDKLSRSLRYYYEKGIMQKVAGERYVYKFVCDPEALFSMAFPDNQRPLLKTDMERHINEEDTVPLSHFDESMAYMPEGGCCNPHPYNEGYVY
# Chain of ELF4 (Q99607 whole entry): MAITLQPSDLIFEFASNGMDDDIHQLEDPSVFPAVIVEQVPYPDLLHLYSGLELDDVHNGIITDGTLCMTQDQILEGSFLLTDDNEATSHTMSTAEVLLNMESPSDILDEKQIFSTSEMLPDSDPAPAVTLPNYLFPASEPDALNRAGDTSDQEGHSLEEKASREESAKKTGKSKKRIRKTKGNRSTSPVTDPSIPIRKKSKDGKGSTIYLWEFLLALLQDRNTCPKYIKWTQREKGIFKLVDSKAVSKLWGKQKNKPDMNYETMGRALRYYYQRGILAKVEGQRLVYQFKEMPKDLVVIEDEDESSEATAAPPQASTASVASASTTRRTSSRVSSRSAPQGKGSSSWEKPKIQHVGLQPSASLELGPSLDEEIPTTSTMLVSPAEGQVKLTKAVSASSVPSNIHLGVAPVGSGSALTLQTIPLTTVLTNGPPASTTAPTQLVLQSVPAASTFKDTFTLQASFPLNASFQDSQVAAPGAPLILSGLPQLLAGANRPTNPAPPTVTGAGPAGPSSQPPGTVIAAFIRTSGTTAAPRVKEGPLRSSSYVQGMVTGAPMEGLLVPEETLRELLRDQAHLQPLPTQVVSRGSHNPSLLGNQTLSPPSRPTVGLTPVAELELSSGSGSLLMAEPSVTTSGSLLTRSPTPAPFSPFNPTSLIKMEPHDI
# Chain of SPIB (Q01892 whole entry): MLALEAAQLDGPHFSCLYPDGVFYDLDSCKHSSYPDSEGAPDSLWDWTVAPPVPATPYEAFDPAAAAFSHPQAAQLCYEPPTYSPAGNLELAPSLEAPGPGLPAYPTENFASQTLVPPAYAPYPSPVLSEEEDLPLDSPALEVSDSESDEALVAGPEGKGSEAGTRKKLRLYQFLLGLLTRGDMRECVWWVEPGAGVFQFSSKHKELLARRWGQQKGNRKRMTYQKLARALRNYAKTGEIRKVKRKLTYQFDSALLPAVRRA
# Chain of ETV5 (P41161 whole entry): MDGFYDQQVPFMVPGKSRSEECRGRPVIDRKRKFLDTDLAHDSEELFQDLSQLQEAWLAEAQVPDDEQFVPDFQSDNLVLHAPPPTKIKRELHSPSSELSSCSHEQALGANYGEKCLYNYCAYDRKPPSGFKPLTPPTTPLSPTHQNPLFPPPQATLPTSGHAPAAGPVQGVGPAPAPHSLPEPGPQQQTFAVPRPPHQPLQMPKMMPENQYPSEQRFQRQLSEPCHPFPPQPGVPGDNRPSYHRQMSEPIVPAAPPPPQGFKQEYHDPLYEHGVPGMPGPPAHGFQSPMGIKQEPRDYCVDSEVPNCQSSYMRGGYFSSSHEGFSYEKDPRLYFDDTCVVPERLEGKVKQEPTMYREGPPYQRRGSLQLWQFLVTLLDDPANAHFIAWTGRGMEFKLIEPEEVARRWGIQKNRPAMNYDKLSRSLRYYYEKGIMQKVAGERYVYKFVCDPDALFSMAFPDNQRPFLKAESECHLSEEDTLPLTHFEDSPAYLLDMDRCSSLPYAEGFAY
# Chain of ELF1 (P32519 whole entry): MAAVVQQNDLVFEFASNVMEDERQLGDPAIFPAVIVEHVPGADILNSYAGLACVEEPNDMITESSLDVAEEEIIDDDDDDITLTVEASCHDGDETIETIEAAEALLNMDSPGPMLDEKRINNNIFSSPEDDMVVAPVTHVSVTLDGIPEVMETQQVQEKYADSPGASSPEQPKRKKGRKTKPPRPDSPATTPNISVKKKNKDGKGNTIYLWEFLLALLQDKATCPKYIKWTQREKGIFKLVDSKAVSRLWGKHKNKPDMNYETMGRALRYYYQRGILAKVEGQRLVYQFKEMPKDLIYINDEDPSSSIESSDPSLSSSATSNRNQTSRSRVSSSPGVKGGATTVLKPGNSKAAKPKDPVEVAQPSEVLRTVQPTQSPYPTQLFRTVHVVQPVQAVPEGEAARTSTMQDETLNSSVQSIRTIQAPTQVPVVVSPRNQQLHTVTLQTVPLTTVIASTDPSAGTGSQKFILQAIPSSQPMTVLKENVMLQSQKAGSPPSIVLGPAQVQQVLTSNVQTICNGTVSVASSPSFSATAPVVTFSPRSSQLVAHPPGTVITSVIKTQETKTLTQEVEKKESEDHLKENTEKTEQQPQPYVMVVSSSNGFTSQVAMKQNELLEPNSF
sequence,measurement,setting,value
ATACCG,binding signal,FLI1,"1.16 fold enrichment (6-mer frequency, TF over GST control)"
same,binding signal,GABPA,"1.02 fold enrichment (6-mer frequency, TF over GST control)"
same,binding signal,ERG,"1.16 fold enrichment (6-mer frequency, TF over GST control)"
same,binding signal,ELF1,"1.11 fold enrichment (6-mer frequency, TF over GST control)"
same,binding signal,EHF,"1.12 fold enrichment (6-mer frequency, TF over GST control)"
same,binding signal,SPI1,"1.06 fold enrichment (6-mer frequency, TF over GST control)"
same,binding signal,SPIB,"1.12 fold enrichment (6-mer frequency, TF over GST control)"
same,binding signal,ELK3,"1.15 fold enrichment (6-mer frequency, TF over GST control)"
same,binding signal,FEV,"1.25 fold enrichment (6-mer frequency, TF over GST control)"
same,binding signal,ETV5,"1.1 fold enrichment (6-mer frequency, TF over GST control)"
same,binding signal,SPIC,"1.05 fold enrichment (6-mer frequency, TF over GST control)"
same,binding signal,ELF4,"1.12 fold enrichment (6-mer frequency, TF over GST control)"
same,binding signal,ETV1,"1.14 fold enrichment (6-mer frequency, TF over GST control)"
same,binding signal,ERF,"1.08 fold enrichment (6-mer frequency, TF over GST control)"
same,binding signal,ETV3L,"1.1 fold enrichment (6-mer frequency, TF over GST control)"
same,binding signal,ETS2,"1.11 fold enrichment (6-mer frequency, TF over GST control)"
same,binding signal,SPDEF,"1.19 fold enrichment (6-mer frequency, TF over GST control)"
same,binding signal,ETV3,"1.2 fold enrichment (6-mer frequency, TF over GST control)"
same,binding signal,ETV6,"1.09 fold enrichment (6-mer frequency, TF over GST control)"
